Tests used:
Assay in all cases: DAPPL (digital affinity profiling via proximity ligation, sequencing); 10 mM Tris-HCl pH 7.5, 50 mM NaCl, 1 mM DTT, 4% glycerol, room temperature, 30 min; GST-TFs on glutathione beads, 16-mer random dsDNA library, 0.1% formaldehyde crosslink after washing; high values mean tight binding
FLI1 = target: T1, FLI1 (Homo sapiens, UniProt Q01543 1-452); settings: protein: recombinant; tags: N-terminal GST; dsDNA, one strand shown
T1 sequence: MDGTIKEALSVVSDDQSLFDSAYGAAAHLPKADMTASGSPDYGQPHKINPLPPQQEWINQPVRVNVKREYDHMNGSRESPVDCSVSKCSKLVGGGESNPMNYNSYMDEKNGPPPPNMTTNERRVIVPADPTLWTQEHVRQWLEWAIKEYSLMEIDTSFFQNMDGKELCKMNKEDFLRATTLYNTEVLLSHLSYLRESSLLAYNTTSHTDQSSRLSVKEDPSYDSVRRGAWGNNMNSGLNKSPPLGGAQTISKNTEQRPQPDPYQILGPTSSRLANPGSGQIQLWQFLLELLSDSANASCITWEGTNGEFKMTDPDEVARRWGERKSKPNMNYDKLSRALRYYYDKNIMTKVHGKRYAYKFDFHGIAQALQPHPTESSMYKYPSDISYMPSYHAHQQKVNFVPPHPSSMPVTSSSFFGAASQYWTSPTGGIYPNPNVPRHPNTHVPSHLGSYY
How it was run: (§1)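 Sequencing on an Illumina NextSeq500 followed washing, crosslinking with 0.1% formaldehyde, proximity ligation (BsaI/T4 ligase, 1 h, 37 °C) and PCR amplification of pools that had been incubated for 30 min at room temperature with 200 nmole of a random double-stranded 16-mer DNA library in Tris/NaCl/DTT/glycerol buffer. Each pool held DNA-barcoded human transcription factors, expressed in yeast as GST fusions and captured on glutathione beads, plus a tag-only sample. Binding signal is a hexamer's read frequency for a factor divided by its frequency in the tag-only sample.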

ELK1 = target: T2, ELK1 (Homo sapiens, UniProt P19419 1-428); settings: protein: recombinant; tags: N-terminal GST; dsDNA, one strand shown
T2 sequence: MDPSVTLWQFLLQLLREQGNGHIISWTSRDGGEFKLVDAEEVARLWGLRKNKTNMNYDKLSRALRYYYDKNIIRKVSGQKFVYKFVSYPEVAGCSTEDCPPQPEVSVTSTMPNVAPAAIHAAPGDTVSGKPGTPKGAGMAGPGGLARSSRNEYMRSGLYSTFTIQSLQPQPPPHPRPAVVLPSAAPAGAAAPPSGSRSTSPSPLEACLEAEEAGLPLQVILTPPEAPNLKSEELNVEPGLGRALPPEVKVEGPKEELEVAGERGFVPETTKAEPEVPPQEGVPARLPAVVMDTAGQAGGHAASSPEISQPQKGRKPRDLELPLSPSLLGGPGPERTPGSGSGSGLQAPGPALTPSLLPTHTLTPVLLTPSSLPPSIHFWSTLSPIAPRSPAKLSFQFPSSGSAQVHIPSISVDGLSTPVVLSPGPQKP
How it was run: as §1

GABPA = target: T3, GABPA (Homo sapiens, UniProt Q06546 1-454); settings: protein: recombinant; tags: N-terminal GST; dsDNA, one strand shown
T3 sequence: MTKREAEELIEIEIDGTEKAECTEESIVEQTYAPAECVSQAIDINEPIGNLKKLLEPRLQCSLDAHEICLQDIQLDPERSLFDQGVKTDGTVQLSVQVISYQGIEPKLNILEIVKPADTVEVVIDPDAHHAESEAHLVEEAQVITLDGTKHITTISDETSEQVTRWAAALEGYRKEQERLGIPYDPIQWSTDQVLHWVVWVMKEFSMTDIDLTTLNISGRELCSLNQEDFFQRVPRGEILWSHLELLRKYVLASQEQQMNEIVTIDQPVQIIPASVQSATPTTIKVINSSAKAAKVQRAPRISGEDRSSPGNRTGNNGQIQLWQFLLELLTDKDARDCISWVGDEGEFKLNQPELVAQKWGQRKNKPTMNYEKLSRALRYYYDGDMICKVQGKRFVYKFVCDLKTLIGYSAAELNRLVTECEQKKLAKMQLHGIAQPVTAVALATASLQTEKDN
How it was run: as §1

ERG = target: T4, ERG (Homo sapiens, UniProt P11308 1-479); settings: protein: recombinant; tags: N-terminal GST; dsDNA, one strand shown
T4 sequence: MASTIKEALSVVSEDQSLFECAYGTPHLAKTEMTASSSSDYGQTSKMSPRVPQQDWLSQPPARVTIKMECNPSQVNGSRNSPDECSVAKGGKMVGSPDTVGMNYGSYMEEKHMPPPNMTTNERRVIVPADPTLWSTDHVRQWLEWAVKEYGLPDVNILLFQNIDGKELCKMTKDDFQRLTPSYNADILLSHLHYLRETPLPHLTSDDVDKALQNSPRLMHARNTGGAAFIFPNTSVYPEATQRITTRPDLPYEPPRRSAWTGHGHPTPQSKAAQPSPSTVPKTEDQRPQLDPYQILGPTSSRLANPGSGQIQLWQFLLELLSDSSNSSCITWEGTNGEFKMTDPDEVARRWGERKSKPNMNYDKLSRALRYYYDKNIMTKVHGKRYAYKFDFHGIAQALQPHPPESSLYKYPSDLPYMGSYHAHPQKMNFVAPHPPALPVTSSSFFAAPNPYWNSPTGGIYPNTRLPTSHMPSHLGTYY
How it was run: as §1

ELF1 = ELF1 (Homo sapiens, UniProt P32519 1-619); settings: protein: recombinant; tags: N-terminal GST; dsDNA, one strand shown
How it was run: as §1

EHF = target: T5, EHF (Homo sapiens, UniProt Q9NZC4 1-300); settings: protein: recombinant; tags: N-terminal GST; dsDNA, one strand shown
T5 sequence: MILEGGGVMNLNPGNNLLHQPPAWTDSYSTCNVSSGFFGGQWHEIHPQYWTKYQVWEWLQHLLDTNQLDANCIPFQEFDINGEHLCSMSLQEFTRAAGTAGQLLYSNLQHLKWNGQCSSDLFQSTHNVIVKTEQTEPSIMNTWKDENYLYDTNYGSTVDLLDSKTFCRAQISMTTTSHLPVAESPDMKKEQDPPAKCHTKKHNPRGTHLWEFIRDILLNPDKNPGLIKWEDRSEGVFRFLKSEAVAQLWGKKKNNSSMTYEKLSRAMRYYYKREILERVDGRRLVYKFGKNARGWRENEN
How it was run: as §1

SPI1 = SPI1 (Homo sapiens, UniProt P17947 1-270); settings: protein: recombinant; tags: N-terminal GST; dsDNA, one strand shown
How it was run: as §1

SPIB = SPIB (Homo sapiens, UniProt Q01892 1-262); settings: protein: recombinant; tags: N-terminal GST; dsDNA, one strand shown
How it was run: as §1

ELK3 = target: T6, ELK3 (Homo sapiens, UniProt P41970 1-407); settings: protein: recombinant; tags: N-terminal GST; dsDNA, one strand shown
T6 sequence: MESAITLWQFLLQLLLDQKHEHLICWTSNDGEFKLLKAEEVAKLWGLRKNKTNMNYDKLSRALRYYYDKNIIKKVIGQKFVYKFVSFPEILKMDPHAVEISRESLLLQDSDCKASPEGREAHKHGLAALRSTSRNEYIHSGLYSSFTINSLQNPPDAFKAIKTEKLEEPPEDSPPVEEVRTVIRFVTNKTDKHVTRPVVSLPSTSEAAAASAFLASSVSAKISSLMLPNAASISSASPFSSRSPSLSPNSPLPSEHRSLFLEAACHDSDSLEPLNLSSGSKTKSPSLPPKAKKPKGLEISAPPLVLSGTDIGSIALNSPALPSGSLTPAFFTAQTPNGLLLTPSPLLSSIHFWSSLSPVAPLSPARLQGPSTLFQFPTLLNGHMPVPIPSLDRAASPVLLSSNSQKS
How it was run: as §1

FEV = target: T7, FEV (Homo sapiens, UniProt Q99581 1-238); settings: protein: recombinant; tags: N-terminal GST; dsDNA, one strand shown
T7 sequence: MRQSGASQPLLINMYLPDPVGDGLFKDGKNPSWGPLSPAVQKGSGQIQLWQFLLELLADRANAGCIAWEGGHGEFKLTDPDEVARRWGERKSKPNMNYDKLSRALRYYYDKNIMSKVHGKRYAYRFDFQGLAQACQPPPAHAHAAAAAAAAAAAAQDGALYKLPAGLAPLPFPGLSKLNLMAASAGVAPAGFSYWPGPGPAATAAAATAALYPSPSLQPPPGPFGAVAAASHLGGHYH
How it was run: as §1

ETV5 = ETV5 (Homo sapiens, UniProt P41161 1-510); settings: protein: recombinant; tags: N-terminal GST; dsDNA, one strand shown
How it was run: as §1

HSF1 = HSF1 (Homo sapiens, UniProt Q00613 1-529); settings: protein: recombinant; tags: N-terminal GST; chain copies: 3; dsDNA, one strand shown
How it was run: as §1

SPIC = target: T8, SPIC (Homo sapiens, UniProt Q8N5J4 1-248); settings: protein: recombinant; tags: N-terminal GST; dsDNA, one strand shown
T8 sequence: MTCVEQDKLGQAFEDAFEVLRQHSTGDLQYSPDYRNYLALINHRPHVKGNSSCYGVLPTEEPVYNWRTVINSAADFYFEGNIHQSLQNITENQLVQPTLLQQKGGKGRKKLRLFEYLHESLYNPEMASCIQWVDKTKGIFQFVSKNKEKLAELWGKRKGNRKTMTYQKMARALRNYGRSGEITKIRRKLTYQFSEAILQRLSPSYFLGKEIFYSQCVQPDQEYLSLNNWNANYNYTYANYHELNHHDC
How it was run: as §1

ELF4 = ELF4 (Homo sapiens, UniProt Q99607 1-663); settings: protein: recombinant; tags: N-terminal GST; dsDNA, one strand shown
How it was run: as §1

ELK4 = target: T9, ELK4 (Homo sapiens, UniProt P28324-2 1-405); settings: protein: recombinant; tags: N-terminal GST; dsDNA, one strand shown
T9 sequence: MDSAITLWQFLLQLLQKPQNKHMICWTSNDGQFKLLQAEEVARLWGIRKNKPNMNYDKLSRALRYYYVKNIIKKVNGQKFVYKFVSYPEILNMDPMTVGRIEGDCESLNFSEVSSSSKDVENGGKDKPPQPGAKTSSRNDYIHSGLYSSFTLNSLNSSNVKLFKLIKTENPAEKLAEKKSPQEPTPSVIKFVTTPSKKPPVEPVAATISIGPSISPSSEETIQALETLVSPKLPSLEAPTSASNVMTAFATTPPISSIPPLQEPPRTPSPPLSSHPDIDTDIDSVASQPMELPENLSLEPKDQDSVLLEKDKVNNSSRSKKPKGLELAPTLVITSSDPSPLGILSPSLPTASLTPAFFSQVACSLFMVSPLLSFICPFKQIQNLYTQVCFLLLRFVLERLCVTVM
How it was run: as §1

ETV2 = target: T10, ETV2 (Homo sapiens, UniProt O00321 1-342); settings: protein: recombinant; tags: N-terminal GST; dsDNA, one strand shown
T10 sequence: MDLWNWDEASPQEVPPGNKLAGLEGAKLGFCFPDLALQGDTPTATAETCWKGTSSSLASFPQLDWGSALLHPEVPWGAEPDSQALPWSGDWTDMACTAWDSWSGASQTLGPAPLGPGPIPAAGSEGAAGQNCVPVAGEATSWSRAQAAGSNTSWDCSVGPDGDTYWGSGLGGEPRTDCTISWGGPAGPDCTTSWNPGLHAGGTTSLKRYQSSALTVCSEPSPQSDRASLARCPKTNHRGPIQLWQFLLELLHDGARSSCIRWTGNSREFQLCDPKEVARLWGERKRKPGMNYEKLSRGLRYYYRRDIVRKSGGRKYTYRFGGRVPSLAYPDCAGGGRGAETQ
How it was run: as §1

ELF3 = target: T11, ELF3 (Homo sapiens, UniProt P78545 1-371); settings: protein: recombinant; tags: N-terminal GST; dsDNA, one strand shown
T11 sequence: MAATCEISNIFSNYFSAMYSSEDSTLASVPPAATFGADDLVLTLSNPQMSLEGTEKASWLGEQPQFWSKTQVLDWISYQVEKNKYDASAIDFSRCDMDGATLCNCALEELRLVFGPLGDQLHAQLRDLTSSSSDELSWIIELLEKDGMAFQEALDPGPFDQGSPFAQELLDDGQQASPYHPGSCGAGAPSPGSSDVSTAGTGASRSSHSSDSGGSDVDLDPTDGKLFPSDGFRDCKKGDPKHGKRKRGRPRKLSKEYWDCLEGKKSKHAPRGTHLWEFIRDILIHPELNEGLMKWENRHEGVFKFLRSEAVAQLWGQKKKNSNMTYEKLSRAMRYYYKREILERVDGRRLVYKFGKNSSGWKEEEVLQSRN
How it was run: as §1

CRX = CRX (Homo sapiens, UniProt O43186 1-299); settings: protein: recombinant; tags: N-terminal GST; dsDNA, one strand shown
How it was run: as §1

ETV1 = ETV1 (Homo sapiens, UniProt P50549 1-477); settings: protein: recombinant; tags: N-terminal GST; dsDNA, one strand shown
How it was run: as §1

SPIB, sequence (Q01892 whole entry): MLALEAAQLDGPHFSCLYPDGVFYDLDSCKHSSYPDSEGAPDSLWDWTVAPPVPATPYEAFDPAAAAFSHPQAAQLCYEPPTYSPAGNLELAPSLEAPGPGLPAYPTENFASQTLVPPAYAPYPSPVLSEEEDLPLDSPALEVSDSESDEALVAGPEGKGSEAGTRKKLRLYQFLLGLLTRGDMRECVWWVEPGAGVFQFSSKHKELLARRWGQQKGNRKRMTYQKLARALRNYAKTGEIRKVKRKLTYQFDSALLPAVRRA
ELF1, sequence (P32519 whole entry): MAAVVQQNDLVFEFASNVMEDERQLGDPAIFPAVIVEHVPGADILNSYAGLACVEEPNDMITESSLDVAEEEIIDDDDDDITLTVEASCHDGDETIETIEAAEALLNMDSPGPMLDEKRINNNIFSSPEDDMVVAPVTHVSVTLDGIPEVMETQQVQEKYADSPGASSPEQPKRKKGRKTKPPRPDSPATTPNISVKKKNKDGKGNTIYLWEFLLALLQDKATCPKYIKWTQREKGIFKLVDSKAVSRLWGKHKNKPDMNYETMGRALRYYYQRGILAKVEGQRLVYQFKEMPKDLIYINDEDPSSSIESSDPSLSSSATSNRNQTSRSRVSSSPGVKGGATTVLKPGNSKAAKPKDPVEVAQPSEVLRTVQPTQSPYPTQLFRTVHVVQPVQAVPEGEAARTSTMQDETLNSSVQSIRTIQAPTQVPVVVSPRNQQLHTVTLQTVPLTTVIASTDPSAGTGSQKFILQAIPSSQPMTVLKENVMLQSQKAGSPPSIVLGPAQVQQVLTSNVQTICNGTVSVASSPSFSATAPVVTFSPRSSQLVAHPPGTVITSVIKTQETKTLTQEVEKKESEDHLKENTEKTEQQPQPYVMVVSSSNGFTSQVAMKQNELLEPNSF
CRX, sequence (O43186 whole entry): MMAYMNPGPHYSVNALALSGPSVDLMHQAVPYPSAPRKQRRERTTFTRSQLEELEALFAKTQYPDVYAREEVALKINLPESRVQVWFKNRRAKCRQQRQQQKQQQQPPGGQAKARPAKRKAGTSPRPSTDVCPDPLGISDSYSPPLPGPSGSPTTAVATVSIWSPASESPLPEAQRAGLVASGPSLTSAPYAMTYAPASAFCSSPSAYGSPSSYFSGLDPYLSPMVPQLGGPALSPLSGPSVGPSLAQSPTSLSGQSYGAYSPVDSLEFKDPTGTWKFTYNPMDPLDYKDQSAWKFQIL
ELF4, sequence (Q99607 whole entry): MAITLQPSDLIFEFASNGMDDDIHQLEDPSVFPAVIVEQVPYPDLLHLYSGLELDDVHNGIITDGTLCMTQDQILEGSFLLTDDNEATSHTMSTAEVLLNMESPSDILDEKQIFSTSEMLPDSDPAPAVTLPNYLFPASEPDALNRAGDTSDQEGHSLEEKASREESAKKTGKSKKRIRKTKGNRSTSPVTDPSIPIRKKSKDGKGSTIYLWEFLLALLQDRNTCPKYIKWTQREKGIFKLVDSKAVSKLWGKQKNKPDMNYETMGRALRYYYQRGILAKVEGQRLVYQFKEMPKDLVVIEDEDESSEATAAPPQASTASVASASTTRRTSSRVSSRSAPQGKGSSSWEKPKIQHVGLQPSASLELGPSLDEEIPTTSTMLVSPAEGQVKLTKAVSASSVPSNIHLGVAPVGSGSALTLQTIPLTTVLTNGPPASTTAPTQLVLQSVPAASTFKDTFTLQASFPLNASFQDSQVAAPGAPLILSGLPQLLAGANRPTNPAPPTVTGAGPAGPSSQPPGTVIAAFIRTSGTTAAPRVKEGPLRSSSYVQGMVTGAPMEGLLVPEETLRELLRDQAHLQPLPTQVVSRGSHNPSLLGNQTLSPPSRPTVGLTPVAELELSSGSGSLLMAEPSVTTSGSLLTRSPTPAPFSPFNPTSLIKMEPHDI
HSF1, sequence (Q00613 whole entry): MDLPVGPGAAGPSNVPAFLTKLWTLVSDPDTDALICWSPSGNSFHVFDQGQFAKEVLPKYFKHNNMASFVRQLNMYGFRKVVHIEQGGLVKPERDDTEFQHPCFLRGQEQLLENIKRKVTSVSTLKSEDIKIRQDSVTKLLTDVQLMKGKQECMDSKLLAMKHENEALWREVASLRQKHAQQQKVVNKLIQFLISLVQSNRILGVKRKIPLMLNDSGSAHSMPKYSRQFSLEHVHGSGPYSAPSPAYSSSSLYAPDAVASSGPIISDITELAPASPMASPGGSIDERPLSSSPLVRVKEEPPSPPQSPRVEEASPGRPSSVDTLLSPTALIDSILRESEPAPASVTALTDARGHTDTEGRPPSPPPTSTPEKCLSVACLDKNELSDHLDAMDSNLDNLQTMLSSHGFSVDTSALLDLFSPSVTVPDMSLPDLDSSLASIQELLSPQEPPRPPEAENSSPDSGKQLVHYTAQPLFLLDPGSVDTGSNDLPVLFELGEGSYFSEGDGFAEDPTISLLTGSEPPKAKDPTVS
ETV1, sequence (P50549 whole entry): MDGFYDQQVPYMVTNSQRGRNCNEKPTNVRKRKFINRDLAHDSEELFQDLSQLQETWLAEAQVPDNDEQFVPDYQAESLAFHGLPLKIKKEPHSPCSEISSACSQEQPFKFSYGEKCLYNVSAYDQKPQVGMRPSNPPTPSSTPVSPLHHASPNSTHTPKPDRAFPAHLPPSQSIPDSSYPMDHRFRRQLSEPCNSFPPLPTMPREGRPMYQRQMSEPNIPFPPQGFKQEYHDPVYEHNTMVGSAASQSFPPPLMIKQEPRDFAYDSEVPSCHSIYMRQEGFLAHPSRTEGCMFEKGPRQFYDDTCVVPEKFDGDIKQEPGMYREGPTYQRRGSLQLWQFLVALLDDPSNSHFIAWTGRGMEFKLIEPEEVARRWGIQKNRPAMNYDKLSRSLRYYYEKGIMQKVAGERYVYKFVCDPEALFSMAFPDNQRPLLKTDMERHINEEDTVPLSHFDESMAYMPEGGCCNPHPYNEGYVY
ETV5, sequence (P41161 whole entry): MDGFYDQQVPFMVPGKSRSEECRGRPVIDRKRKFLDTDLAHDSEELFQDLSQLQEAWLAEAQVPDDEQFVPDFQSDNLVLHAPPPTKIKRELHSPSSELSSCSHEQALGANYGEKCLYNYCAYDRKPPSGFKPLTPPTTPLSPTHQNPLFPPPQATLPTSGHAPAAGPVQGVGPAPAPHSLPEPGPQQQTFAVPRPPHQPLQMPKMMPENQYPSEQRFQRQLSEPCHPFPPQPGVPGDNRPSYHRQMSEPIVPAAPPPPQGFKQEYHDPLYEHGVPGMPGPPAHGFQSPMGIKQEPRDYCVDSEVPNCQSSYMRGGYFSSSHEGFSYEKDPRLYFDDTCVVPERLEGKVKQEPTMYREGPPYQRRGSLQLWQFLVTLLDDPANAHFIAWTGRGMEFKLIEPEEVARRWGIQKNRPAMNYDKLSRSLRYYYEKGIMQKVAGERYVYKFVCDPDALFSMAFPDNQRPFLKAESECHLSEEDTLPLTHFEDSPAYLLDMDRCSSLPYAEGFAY

TAATAC
binding signal (FLI1): 1.11 fold enrichment (6-mer frequency, TF over GST control) | binding signal (ELK1): 1.07 fold enrichment (6-mer frequency, TF over GST control) | binding signal (GABPA): 1.04 fold enrichment (6-mer frequency, TF over GST control) | binding signal (ERG): 1.09 fold enrichment (6-mer frequency, TF over GST control) | binding signal (ELF1): 1.13 fold enrichment (6-mer frequency, TF over GST control) | binding signal (EHF): 1.13 fold enrichment (6-mer frequency, TF over GST control) | binding signal (SPI1): 1.05 fold enrichment (6-mer frequency, TF over GST control) | binding signal (SPIB): 1.06 fold enrichment (6-mer frequency, TF over GST control) | binding signal (ELK3): 1.04 fold enrichment (6-mer frequency, TF over GST control) | binding signal (FEV): 1.12 fold enrichment (6-mer frequency, TF over GST control) | binding signal (ETV5): 1.04 fold enrichment (6-mer frequency, TF over GST control) | binding signal (HSF1): 1.63 fold enrichment (6-mer frequency, TF over GST control) | binding signal (SPIC): 1.12 fold enrichment (6-mer frequency, TF over GST control) | binding signal (ELF4): 1.14 fold enrichment (6-mer frequency, TF over GST control) | binding signal (ELK4): 1.04 fold enrichment (6-mer frequency, TF over GST control) | binding signal (ETV2): 1.16 fold enrichment (6-mer frequency, TF over GST control) | binding signal (ELF3): 1.05 fold enrichment (6-mer frequency, TF over GST control) | binding signal (CRX): 2.45 fold enrichment (6-mer frequency, TF over GST control) | binding signal (ETV1): 1.11 fold enrichment (6-mer frequency, TF over GST control)

Source: PMC7862700, “An all-to-all approach to the identification of sequence-specific readers for epigenetic DNA modifications on cytosine”
